# From PubChem
# Most compounds without a hit are left out; they make up all but 3.5% or so of the library.
# mHTT CaM bind = mHTT-calmodulin interaction abrogation; hit rate 3.6% among 190,000; AlphaScreen His-mHTT/GST-CaM binding, luminescence; P42858; inhibition, % at 15 µM
# Pf apPOL inh = Pf-apPOL DNA polymerase inhibition. hit rate 0.25% among 210,000. inhibition, % at 10 µM. Recombinant Pf-apPOL, molecular beacon fluorescence, 1.5 h
# A number is an active result; - = inactive; ! = repeats disagree. No stated cut-off is given here; in the data, active means inhibition above about 50%; inactive means the rest.
SMILES,mHTT CaM bind,Pf apPOL inh
COc1ccc(-c2oc(N=CN3CCCCCC3)c(C#N)c2-c2ccc(OC)cc2)cc1,-,-
Cc1scc2nc(C(=O)NCc3ccc(F)cc3)nc(N(C)C)c12,87.2,-
COc1ccccc1CC(=O)N1CCCC2(C1)Nc1ccccc1NC2=NC(C)(C)C (stereo not given),59.0,-
O=C(O)c1cccc(NC2=CC(=NS(=O)(=O)c3cccs3)c3ccccc3C2=O)c1,-,-
CSc1nnc2c(n1)OC(c1ccccc1O)Nc1ccccc1-2 (stereo not given),-,-
O=C(CN1CCN(c2ccc(F)cc2)CC1)Nc1ccc(Cl)c(Cl)c1,58,-
Cc1ccc(S(=O)(=O)N2CCc3c(c(-c4nc(-c5ccccc5)no4)nn3C)C2)cc1C,-,-
Cc1ccc(Cl)cc1N1CCN(C(=O)c2noc3c2CCCC3)CC1,95.9,-
CS(=O)(=O)N1CCC(C(=O)NCCCN2CCN(c3ccccc3)CC2)CC1,-,-
O=C(Nc1ccccc1Cl)N1CC2CCCN2c2ccccc21 (stereo not given),81.4,-
CCC(=O)N(C)CC(=O)N1N=C(c2cccs2)CC1c1ccc(C)cc1 (stereo not given),-,-
COc1ccc(N2C(=O)CCC(C(=O)Nc3cc(OC)ccc3OC)C2c2ccc(F)cc2)cc1 (stereo not given),-,-
Cc1ccc(S(=O)(=O)CCC(=O)Nc2ncc(Br)s2)cc1,69,-
N#Cc1c(-n2cccc2/C=N/O)sc2c1CCCC2,-,-
Cn1nc(C(=O)N2CCc3[nH]nc(-c4ccccc4)c3C2)c2ccccc21,87.4,-
COc1cccc(C(=O)NCc2cccnc2-c2ccccc2)c1,-,-
CCc1ccc(N2CC34C=CC(O3)C(C(=O)OC)C4C2=O)cc1 (stereo not given),-,-
